Assay outcomes deposited in PubChem by several laboratories.
TIM10 inh – growth inhibitors of TIM10 yeast strain; actives 1.4% (n = 330,000); inhibition, % at 10 µM; S. cerevisiae TIM10 strain growth, BacTiter-Glo luminescence, 24 h; AID 463195;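 active = inhibition of 40% or more at the single tested concentration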;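 also: wild-type TIM10 isogenic control strain grown at permissive 25 °C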
Rce1 inh – blocks yeast Ras-converting enzyme | yeast membranes, quenched prenylated peptide cleavage fluorescence | calls only | actives 0.27% (n = 290,000) | AID 2563;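 active = fall in fluorescence gain of 50% or more versus controls, with final raw signal at or below 3038400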;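 also: plate controls were neutral control wells for no effect and wells lacking membranes for full effect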
Target sequence (Q03530 whole entry, looked up): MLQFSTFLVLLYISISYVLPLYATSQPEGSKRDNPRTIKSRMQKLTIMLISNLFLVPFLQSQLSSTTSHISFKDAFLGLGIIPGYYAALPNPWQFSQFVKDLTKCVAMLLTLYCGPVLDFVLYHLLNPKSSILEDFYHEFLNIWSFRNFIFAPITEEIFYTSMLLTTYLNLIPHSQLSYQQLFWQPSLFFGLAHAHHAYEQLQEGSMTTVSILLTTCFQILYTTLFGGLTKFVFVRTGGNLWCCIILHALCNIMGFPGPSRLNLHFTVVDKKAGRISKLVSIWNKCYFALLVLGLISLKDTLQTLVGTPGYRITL
PfHsp90 set2 – growth inhibition of yeast expressing Plasmodium Hsp90; S. cerevisiae expressing PfHsp90, BacTiter-Glo ATP, 48 h; yeast lacking PDR1 and PDR3 efflux regulators; inhibition, % at 9.4 µM; actives 0.32% (n = 310,000); AID 504621;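 active = every replicate shows inhibition above about 80%, whatever the replicate mean, limit read from the data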;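 also: 0% = DMSO neutral controls and 100% = 20 µM radicicol positive controls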
tim10-1 inh – tim10-1 yeast growth inhibition. S. cerevisiae tim10-1 ts strain growth, BacTiter-Glo, 24 h. inhibition, % at 20 µM. actives 2.2% (n = 330,000);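 active = inhibition of at least 40%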;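 also: mutant grown at 25 °C; 0% = DMSO wells with yeast and 100% = wells holding no yeast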
tim23-1 inh – growth inhibitors of tim23-1 mutant yeast; S. cerevisiae tim23-1 growth, BacTiter-Glo luminescence, 24 h; actives 1.3% (n = 330,000); inhibition, % at 20 µM;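 active = growth inhibition of the mutant yeast at or above 50%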;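 also: temperature-sensitive mutant grown at 25 °C; plate controls were DMSO-treated mutant yeast for no effect and medium wells lacking yeast for full effect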
tim10-1 confirm – confirmation of tim10-1 mutant yeast growth inhibitors | inhibition, % at 20 µM | S. cerevisiae tim10-1 ts strain growth, BacTiter-Glo, 24 h | actives 56% (n = 7,400) | AID 463213 | shares compounds with tim10-1 inh;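 active = inhibition of yeast growth at or above a set limit in either of two repeat tests at 20 µM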;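 also: tim10-1 mutant grown at permissive 25 °C to find synthetic lethal compounds; 0% = DMSO yeast wells and 100% = medium wells without yeast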
Active calls of the source: *. Sampled rows, rich in hits. Any-hit rate of the full collection: about 3.7%.

CCN(CC)CCOC(=O)c1ccc2c(c1)OCCO2 was read as TIM10 inh 3, Rce1 inh inactive, PfHsp90 set2 -13, tim10-1 inh 6 and tim23-1 inh 8.
Screening COc1ccc(-c2ccc(-c3cc(=O)oc4cc(OC)c(OC)c(OC)c34)cc2)cc1OC returned TIM10 inh -7, PfHsp90 set2 0, tim10-1 inh 11 and tim23-1 inh 28.
CCCCc1ccc(C2C(C#N)=C(N)SC(N)=C2C#N)s1 was read as TIM10 inh 12, tim10-1 inh 50*, tim23-1 inh 33 and tim10-1 confirm 34*.
Screening CN(C)C(=O)c1ccc(NC(=O)CN2CCc3cc4c(cc3C2)OCCCO4)cc1 returned TIM10 inh -1, Rce1 inh inactive, PfHsp90 set2 27, tim10-1 inh 13 and tim23-1 inh 5.
For Nc1c(C(=O)NCc2ccc(F)cc2)c2nc3ccccc3nc2n1CCCN1CCOCC1 the results were TIM10 inh 28, Rce1 inh inactive, PfHsp90 set2 14, tim10-1 inh 60*, tim23-1 inh 41 and tim10-1 confirm 6.
Screening COC(/C(=N/O)c1ccc(Cl)cc1)c1ccccc1 (configuration not stated) returned TIM10 inh 26, Rce1 inh inactive, PfHsp90 set2 -28, tim10-1 inh 47*, tim23-1 inh 47 and tim10-1 confirm 31*.
COc1ccccc1C(=O)Nc1ccccc1N1CCN(C(=O)c2ccc(Cl)cc2)CC1 was read as TIM10 inh 29, Rce1 inh inactive, PfHsp90 set2 -29, tim10-1 inh 47*, tim23-1 inh 44 and tim10-1 confirm 17.
Screening Cc1cccc(N2CCN(C(=O)CCC(=O)N3CC(C)Oc4ccccc43)CC2)c1C (configuration not stated) returned TIM10 inh 11, Rce1 inh inactive, PfHsp90 set2 -2, tim10-1 inh 32 and tim23-1 inh 47.
CCn1c(C)c(C)c2cc(C(=O)N3CCc4ccccc4C3)ccc21 was read as TIM10 inh 27, Rce1 inh inactive, PfHsp90 set2 -3, tim10-1 inh 48*, tim23-1 inh 47 and tim10-1 confirm 1.
For COc1cc(CNC(=O)c2cc3ccccc3oc2=O)cc(OC)c1OC the results were TIM10 inh 14, Rce1 inh inactive, PfHsp90 set2 15, tim10-1 inh 12 and tim23-1 inh 30.
For COc1ccc(-n2ccnc2CN2CCCC(CO)(Cc3cccc(OC)c3)C2)cc1 (configuration not stated) the results were TIM10 inh 20, Rce1 inh inactive, PfHsp90 set2 8, tim10-1 inh 41*, tim23-1 inh 18 and tim10-1 confirm 22.
Screening Cc1noc(C)c1CC(=O)N1CCCC(C(=O)c2ccc(C(C)(C)C)cc2)C1 (configuration not stated) returned TIM10 inh 30, Rce1 inh inactive, PfHsp90 set2 16, tim10-1 inh 41*, tim23-1 inh 16 and tim10-1 confirm 22.
Screening O=C(CCc1nnc(CCc2ccccc2)o1)N1CCCC1c1nccs1 (configuration not stated) returned TIM10 inh 0, Rce1 inh inactive, PfHsp90 set2 -8, tim10-1 inh 1 and tim23-1 inh 15.
For Cc1ccc(-c2nn(-c3ccccc3)cc2C(=O)NCCCN2CCOCC2)cc1 the results were TIM10 inh -11, Rce1 inh inactive, PfHsp90 set2 26, tim10-1 inh 1 and tim23-1 inh 2.
`CCCNC(=O)C1(O)c2cc(Br)ccc2NC(=O)N1c1ccc(Cl)cc1` (configuration not stated) gave TIM10 inh -1, Rce1 inh inactive, PfHsp90 set2 -20, tim10-1 inh 5 and tim23-1 inh 10.
CCOc1ccccc1NC(=S)NC1CC2CCC1C2 (configuration not stated) was read as TIM10 inh 16, Rce1 inh inactive, PfHsp90 set2 -2, tim10-1 inh 37 and tim23-1 inh 33.
